According to PubChem BioAssay (NCI):
This is part of a sample that, as a whole, favours compounds with a hit. Of some 79,000 tested, about 15% had one in any assay. The source made the active and inactive calls. No stated cut-off is given here; in the data, active means growth inhibition above about 70%; inactive means the rest.

Legend:
[1] = NCI Yeast Anticancer Drug Screen. Data for the rad50 strain (AID 155);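 further: 0% = growth of vehicle-only cultures of the same strain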; conditions: S. cerevisiae rad50 strain growth inhibition; at 50.0 µM; hits give high values
Summary of the method: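 DNA repair mutant yeast, compound exposure, growth read-out; inhibition is taken relative to vehicle.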

[2] = NCI Yeast Anticancer Drug Screen. Data for the mec2-1 strain (AID 157); conditions: S. cerevisiae mec2-1 strain, at 50.0 µM, hits give high values
Summary of the method: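 Compounds were applied to mec2-1 yeast cells. Their growth was then compared with that of vehicle-treated cultures to give growth inhibition.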

[3] = NCI Yeast Anticancer Drug Screen. Data for the sgs1 mgt1 strain (AID 161);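 further: 0% = growth of cultures given vehicle only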; conditions: S. cerevisiae sgs1 mgt1 strain, at 50.0 µM, hits give high values
Summary of the method: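 This yeast growth screen uses a strain with defined DNA-repair lesions; compound-treated growth is compared with vehicle-treated growth.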

[4] = NCI Yeast Anticancer Drug Screen. Data for the cln2 rad14 strain (AID 165);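 further: 0% = growth equal to vehicle treated cultures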; conditions: S. cerevisiae cln2 rad14 strain, at 50.0 µM, hits give high values
Summary of the method: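 Strain: cln2 rad14 yeast, altered in cell cycle control and DNA damage repair. Read-out: growth inhibition vs vehicle.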

[5] = NCI Yeast Anticancer Drug Screen. Data for the bub3 strain (AID 167); conditions: S. cerevisiae bub3 mutant strain, at 50.0 µM, hits give high values
Summary of the method: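 In this screen, a yeast mutant lacking normal mitotic checkpoint function is challenged with compound. Relative growth versus vehicle gives the inhibition value.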

[6] = NCI Yeast Anticancer Drug Screen. Data for the mlh1 rad18 strain (AID 175); conditions: S. cerevisiae mlh1 rad18 strain growth inhibition; at 50.0 µM; hits give high values
Summary of the method: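 A repair-deficient yeast strain is exposed to test compound, and growth is scored relative to vehicle-treated controls.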

Measured: growth inhibition

Cc1cccc(N=NC2Sc3nc4ccccc4n3C2=O)c1 (configuration not stated)
inactive: [1] -16.9% | [2] -19.4% | [3] -20.1% | [4] -9.25% | [5] 2.25% | [6] 2.9%

CC(=O)C1C(=O)C(=O)N(c2ccccc2N2C(=O)C(=O)C(C(C)=O)C2=O)C1=O (configuration not stated)
inactive: [1] 18.6% | [2] -2.25% | [3] 10.8% | [4] 17.8% | [5] -2.35% | [6] 25.8%

C/C=C\COC(=O)CC(C)=O
inactive: [1] -1.35% | [2] -23.4% | [3] -4.3% | [4] -2.75% | [5] -26.3% | [6] -16.6%

c1ccc(N2N=NC3C4CC(C5COCC54)C32)cc1 (configuration not stated)
inactive: [1] 4.6% | [2] -7.1% | [3] -24.9% | [4] -8.55% | [5] 0.65% | [6] -9.25%

C=C(C)C#CCN(CCO)C(C)C
inactive: [1] -7.45% | [2] -30.3% | [3] -12.9% | [4] 9.2% | [5] -19.4% | [6] 4.75%

COc1cc2ccccc2cc1CO
inactive: [1] -4.15% | [2] -4.2% | [3] -3.8% | [4] -16.1% | [5] -22.8% | [6] -0.45%

CC(=C/C=C/C=C(C)\C=C\C=C(\C)C(=O)O)/C=C/C=C(/C)C(=O)O
inactive: [1] 18.1% | [2] -7.95% | [3] 8.65% | [4] 7.75% | [5] 16.4% | [6] 16.9%

COc1cc(C(=O)NOCc2cccc(C(F)(F)F)c2)cc(OC)c1OC
inactive: [1] 39.8% | [2] -11.2% | [3] 15.9% | [4] -14.8% | [5] 2.5% | [6] 6.25%

COC(=O)C(NC(=O)c1ccccc1)C(C)=O (configuration not stated)
inactive: [1] 9.5% | [2] -0.7% | [3] -3.4% | [4] -35.4% | [5] -16.9% | [6] 10%

Cc1ccc[n+](CCCCCCCC[n+]2cccc(C)c2)c1
inactive: [1] 54.7% | [2] 2.7% | [3] 44.4% | [4] -2.25% | [5] 3.4% | [6] 33.2%

CCCCCCC(=O)CC1(C(=O)OC)NC(=S)NC(=O)C1C#N (configuration not stated)
inactive: [1] 18.1% | [2] 6.85% | [3] -1.55% | [4] -0.75% | [5] -9.55% | [6] 15.8%

CC(=O)Nc1c(Cl)c(Cl)c2c(c1Cl)Cc1cc([N+](=O)[O-])ccc1-2
inactive: [1] 9.2% | [2] -12.8% | [3] 7.6% | [4] -9.1% | [5] 3.15% | [6] 2.1%

CCOc1cc(/C=C2\N=C(c3ccccc3)OC2=O)ccc1O
inactive: [1] 5% | [2] 1.2% | [3] 2.6% | [4] -50.8% | [5] -12.8% | [6] -2.75%

Cn1c2ccccc2c2nnc(N/N=C/c3cccnc3)nc21
inactive: [1] -39.1% | [2] -36.5% | [3] -17.4% | [4] -44.6% | [5] -5.05% | [6] -5.7%

Cc1ccc(N=C=C(c2ccc(Cl)cc2)c2ccc(Cl)cc2)cc1
active: [1] 73.2% | [3] 70.8% | [6] 77.2%
inactive: [2] 64.4% | [4] 60.2% | [5] 59.6%

CNC(=O)CNC(=O)C(Cc1ccc(NC(=O)CCCCC(C)=O)cc1)NC(=O)C(CCC(=O)OCc1ccccc1)NC(=O)OC(C)(C)C (configuration not stated)
inactive: [1] -19.6% | [2] -23.6% | [3] -26.1% | [4] 0% | [5] -30.1% | [6] -17.1%

C=C(C)CS(=O)(=O)O
inactive: [1] -0.15% | [2] 3.45% | [3] 1.85% | [4] -13.1% | [5] 3.35% | [6] 1.65%

CCCCCCC(O)CC[C@H]1CCC[C@@H](C)N1 (some centres not stated)
inactive: [1] 46% | [2] 26.3% | [3] 39.5% | [4] 38.9% | [5] 45.5% | [6] 38.5%

CCC1(C(=O)OC)CCC2C3CCC4CCCCC4(C)C3CCC21C (configuration not stated)
inactive: [1] 4.6% | [2] -8.9% | [3] 9.25% | [4] -3.95% | [5] 5.4% | [6] 11.1%

CCC(=O)OCCCc1ccccc1
inactive: [1] 22.1% | [2] 8.25% | [3] 15.8% | [4] 9.25% | [5] 12.3% | [6] 10.8%

CC(=O)OC1C(C)OC(n2cnc3c(=O)[nH]cnc32)C1OC(C)=O (configuration not stated)
inactive: [1] 2.95% | [2] -15.6% | [3] -0.45% | [4] -3.45% | [5] -2% | [6] 10.8%

N#CC(C#N)=CNC(=S)c1ccncc1
inactive: [1] -21.1% | [2] -33.6% | [3] -19.6% | [4] 6.7% | [5] -4.85% | [6] -24.2%

CC1=CC(=O)C(C(O)(C(F)(F)F)C(F)(F)F)C(C)(C)C1 (configuration not stated)
inactive: [1] -37.1% | [2] -38% | [3] -5.45% | [4] -23.8% | [5] -4.95% | [6] -6.9%

Cc1ccc(S(=O)(=O)NC(Cc2ccccc2)C(=O)NCc2cccnc2)cc1 (configuration not stated)
inactive: [1] 23.6% | [2] -8.4% | [3] 5.2% | [4] 4.45% | [5] -4.1% | [6] 4.65%

C=CCC(CC=C)(C(=O)Nc1ccc2nc(C)cc(N)c2c1)C(=O)Nc1ccc2nc(C)cc(N)c2c1
inactive: [1] 2.05% | [2] 24.7% | [3] 22.1% | [4] 20.1% | [5] 12.4% | [6] -10.1%

CC/C(=C\c1ccc(OC)cc1)c1ccc(OC)cc1
inactive: [1] -16.1% | [2] -31.1% | [3] 7.05% | [4] 4.75% | [5] 1.75% | [6] -5.05%

Cc1ccc(S(=O)(=O)NC(=O)N(Cc2ccccc2)C(C)(C)C)cc1
inactive: [1] 3.4% | [2] 20.4% | [3] 16.1% | [4] -0.15% | [5] 14.2% | [6] 16.9%

c1ccc(C(NC2=NCCO2)C2CC2)cc1 (configuration not stated)
inactive: [1] -12.8% | [2] -18.4% | [3] -9.1% | [4] 23.3% | [5] -9.55% | [6] -54.9%

C=CCC1(C(=O)OC)CCC/C(=N\O)C1 (configuration not stated)
inactive: [1] 7.5% | [2] -17.8% | [3] -19.4% | [4] 4.1% | [5] -26.9% | [6] -3.45%

COc1ccc2c(c1)C(=O)C1CCC(=O)N1C2c1ccc2c(c1)OCO2 (configuration not stated)
inactive: [1] -9.65% | [2] 18.3% | [3] 10.2% | [4] 5.9% | [5] 47.1% | [6] -0.3%

CSc1cc(Br)ccc1-n1c(C(=O)c2ccccc2)c(SC)n(-c2ccccc2)c1=O
inactive: [1] -0.05% | [2] 21.3% | [3] 20.6% | [4] 7.65% | [5] 15.7% | [6] 5.05%

O=C1Nc2noc(=O)nc2NO1
inactive: [1] 13.1% | [2] 4.8% | [3] -0.35% | [4] -2.5% | [5] -22.4% | [6] -18.5%

O=c1[nH]c2cc(Cl)ccc2c2cc(Cl)ccc12
inactive: [1] 39.9% | [2] 7.6% | [3] 16.6% | [4] -3.3% | [5] -0.3% | [6] 52.2%

Nc1ncc2ncn(C3CCC(CO)O3)c2n1 (configuration not stated)
inactive: [1] -6.9% | [2] -10.1% | [3] -22.2% | [4] -4.65% | [5] -10.8% | [6] -6.45%

CCOC(=O)C1=C(C)N[C@H](c2ccccc2[N+](=O)[O-])N[C@H]1c1ccccc1[N+](=O)[O-]
inactive: [1] 22.2% | [2] 19.7% | [3] 19.9% | [4] 7% | [5] 1.45% | [6] 9.25%

CC1(CCl)Nc2ccccc2C(=O)N1c1ccc(F)cc1 (configuration not stated)
inactive: [1] -7.55% | [2] -21.9% | [3] -0.9% | [4] 1.4% | [5] 14.6% | [6] -3.35%

Cc1cccc(NC(=O)C(C)C)c1
inactive: [1] 24.3% | [2] 19.4% | [3] 11.8% | [4] -2.35% | [5] -43.9% | [6] -33%
